Source: PubChem BioAssay
An excerpt weighted towards active compounds, which were near 4.7% of everything screened.
TRHR ag: activates the human TRH receptor. P34981. TRHR cells, calcium flux fluo-8, FDSS agonist mode. activation, % at 2 µM. hit rate 0.18% among 360,000. AID 493084; also: 0% is about no effect
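Fluo-8-loaded TRHR cells; 10 s baseline, compound added, kinetic Ca2+ fluorescence read 1/s, agonist mode.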
TRHR PAM: allosteric enhancers of human TRH receptor | enhancement, % at 2 µM | hit rate 0.66% among 360,000 | P34981 | AID 493056 | TRHR cells, fluo-8 calcium fluorescence, EC20 TRH enhancement; in the data active = enhancement above about 30%; also: 0% is about no effect
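TRHR-expressing cells loaded with fluo-8 calcium dye were read kinetically (ex 480/em 530) during compound addition, then stimulated with an EC20 of TRH (10 nM final). Enhancement of the Gq-mediated intracellular calcium response was scored.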
D1 ag: human D1 receptor agonism. P21728. HEK293 T-REx D1 cells, calcium flux, agonist mode. activation, % at 2 µM. hit rate 1% among 360,000; also: 0% is about no effect
Target sequence (P21728 whole entry, looked up): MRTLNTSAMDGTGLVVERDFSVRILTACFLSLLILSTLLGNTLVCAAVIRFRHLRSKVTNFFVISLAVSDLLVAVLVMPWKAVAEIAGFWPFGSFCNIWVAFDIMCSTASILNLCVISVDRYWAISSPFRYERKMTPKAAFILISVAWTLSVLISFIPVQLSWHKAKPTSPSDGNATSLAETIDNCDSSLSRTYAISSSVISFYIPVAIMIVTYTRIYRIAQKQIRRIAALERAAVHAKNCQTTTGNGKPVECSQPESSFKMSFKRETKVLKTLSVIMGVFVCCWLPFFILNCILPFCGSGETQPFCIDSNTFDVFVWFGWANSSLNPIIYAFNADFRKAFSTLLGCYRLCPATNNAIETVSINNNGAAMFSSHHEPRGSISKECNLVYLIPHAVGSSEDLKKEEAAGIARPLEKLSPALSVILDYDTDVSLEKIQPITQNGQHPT
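Tetracycline-induced HEK293 TREx D1 cells, force-coupled to calcium signalling, were dye-loaded with a no-wash calcium kit. Compound was pin-added after a 10 s baseline. Fluorescence was read kinetically at 1 cycle/s for 180 s, with calcium rises flagged as agonism.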
D1 antag: blocks dopamine activation of the human D1 receptor; HEK293 TREx D1 cells, calcium flux, dopamine EC80; hits give low values; hit rate 3.2% among 360,000; activity change, negative = inhibition, % at 10 µM; in the data active = activity change below about -30%; also: % is scaled to controls: 0 for no effect and ±100 for the full control effect
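Allosteric or orthosteric antagonism assessed as attenuation of the calcium response to EC80 dopamine, added 180 s after compound, in induced HEK293 Trex D1 cells loaded with no-wash calcium dye.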
D1 PAM: potentiators of human D1 dopamine receptor. P21728. HEK293 TREx D1 cells, calcium flux, dopamine EC20 potentiation. potentiation, % at 10 µM. hit rate 0.036% among 360,000. AID 504651; in the data active = potentiation above about 30%; also: 0% is about no effect
Active calls of the source: *. Rule as the data show it, unless noted: active = activation above about 30%; inactive = the rest.

What do the screens show for `CC1CCN(C(=O)CCc2nc3cc(S(=O)(=O)N(C)C)ccc3n2C)CC1`?
TRHR ag: 0; TRHR PAM: -1; D1 ag: 0; D1 antag: -32*; D1 PAM: 11

Results for Cc1nc(N2CCN(Cc3ccc4c(c3)OCO4)CC2)nc2c1C(=O)CC(c1ccco1)C2 (stereo not given) ?
TRHR ag: 1; TRHR PAM: -5; D1 ag: 3; D1 antag: -5; D1 PAM: 0

Results for COc1ccc(C(=O)C2CCCN(Cc3sc(N4CCCC4)nc3Cl)C2)c(OC)c1 (stereo not given) ?
TRHR ag: -1; TRHR PAM: -5; D1 ag: 7; D1 antag: -41*; D1 PAM: -3

Results for CCNC(=S)N(Cc1cc2cc(C)cc(C)c2[nH]c1=O)C1CCCC1 ?
TRHR ag: 0; TRHR PAM: 5; D1 ag: 0; D1 antag: -47*; D1 PAM: -4

What do the screens show for `Cc1nnc(SCc2ccccc2)n(N)c1=O`?
TRHR ag: -1; TRHR PAM: 3; D1 ag: -2; D1 antag: -6; D1 PAM: 2

How did Cc1ccc(-c2c(C(=O)N/N=C/c3ccoc3)nnn2-c2nonc2N)cc1 do in these assays?
TRHR ag: 10; TRHR PAM: 14; D1 ag: 44*; D1 antag: 58; D1 PAM: 1

How did O=C(Nc1ccncc1)c1sc2ccccc2c1Cl do in these assays?
TRHR ag: 0; TRHR PAM: 4; D1 ag: 6; D1 antag: -41*; D1 PAM: -7

Results for CCOC(=O)Cc1csc(NC(=O)C(C)c2ccc([N+](=O)[O-])cc2)n1 (stereo not given) ?
TRHR ag: 9; TRHR PAM: -6; D1 ag: 58*; D1 antag: -38*; D1 PAM: -5

How did COc1ccc(-n2ncc(C(=O)NCCN3CCOCC3)c2C2CCN(C(=O)OC(C)(C)C)CC2)cc1 do in these assays?
TRHR ag: -1; TRHR PAM: -6; D1 ag: 1; D1 antag: 18; D1 PAM: 2

How did COc1ccc(CCNC(=O)c2cc(-c3ccccn3)nc3ccccc23)cc1 do in these assays?
TRHR ag: 0; TRHR PAM: -1; D1 ag: 0; D1 antag: -35*; D1 PAM: -4

How did C=CCn1c(=O)[nH]c2nc3cc(N=CN(C)C)c(C)cc3nc2c1=O do in these assays?
TRHR ag: 43*; TRHR PAM: -2; D1 ag: 57*; D1 antag: -3; D1 PAM: 2

How did O=S(=O)(NCCc1c[nH]c2ccccc12)c1ccccc1 do in these assays?
TRHR ag: 0; TRHR PAM: -5; D1 ag: 20; D1 antag: -36*; D1 PAM: -6

How did COCCSc1nnc(NC(=O)COc2ccc3c(c2)OCO3)s1 do in these assays?
TRHR ag: 1; TRHR PAM: 11; D1 ag: 3; D1 antag: 3; D1 PAM: -2

How did CNC(=O)N(O)C1N(/N=C/c2ccc(N(C)C)cc2)C(=S)SC1(C)C (stereo not given) do in these assays?
TRHR ag: 0; TRHR PAM: -8; D1 ag: 2; D1 antag: -13; D1 PAM: -4

What do the screens show for `CCOc1cc(OCC)cc(C(=O)Nc2cccc(-c3nc4ccccc4[nH]3)c2)c1`?
TRHR ag: 1; TRHR PAM: 1; D1 ag: 1; D1 antag: -38*; D1 PAM: -3

What do the screens show for `CSC1=N/C(=C\c2ccc(Cl)cc2)C(=O)N1N(C)C`?
TRHR ag: 0; TRHR PAM: 1; D1 ag: 9; D1 antag: -5; D1 PAM: -4

What do the screens show for `O=C(CN1C(=O)S/C(=C\C=C\c2ccccc2)C1=O)N1CCOCC1`?
TRHR ag: 1; TRHR PAM: 4; D1 ag: 0; D1 antag: -40*; D1 PAM: 8

What do the screens show for `O=C(Nc1ccccc1)Nc1ccccc1`?
TRHR ag: 3; TRHR PAM: 0; D1 ag: 8; D1 antag: -33*; D1 PAM: -4

Results for CCOC(=O)c1sc(NC(C)=O)cc1C ?
TRHR ag: 1; TRHR PAM: 4; D1 ag: 0; D1 antag: 3; D1 PAM: -14
